Compounds with a hit are over-represented: about 6.1% of the library has one in this group of screens.
ATXN2 expr inh: ATXN2 expression inhibition; HEK-293 ATXN2-luciferase reporter, luminescence, 24 h; Potency, µM (doses to about 57 µM), for inactives: at the highest dose activity change, negative = inhibition, usual class: inhibitors; actives 0.72% (n = 360,000); further: on the % scale 0 is the no-effect control and ±100 the full control effect; nearly all actives have a fitted effect of over 55% in size
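ATXN2-luciferase reporter cells (luciferase flanked by upstream and downstream ATXN2 gene portions) were treated 24 h at 37 °C with compounds at up to 57 uM. SteadyGlo luminescence gave expression; GF-AFC fluorescence gave viability.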
HepG2 viability: kills HepG2 cells in TGF-b inhibitor counter-screen | Potency, µM (top dose mostly 46.1 µM), for inactives: at the highest dose activity change, negative = cytotoxicity, hits mostly cytotoxic | HepG2 CAGA-GFP viability, ATP luminescence, 18 h | AID 588856 | actives 0.76% (n = 410,000)
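CellTiter-Glo luminescence gave cytotoxicity after 18 hours at 37 degrees C. The cells were HepG2 CAGA-GFP in 1% FBS DMEM, stimulated with 500 pg/mL TGF-beta after compound addition. %Activity was normalised to no-cell wells (complete cell-killing) and DMSO (no toxicity), and curves were fitted and classified.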
TGFb SMAD3 inh: inhibitors of TGF-b signaling | actives 1.2% (n = 410,000) | HepG2 CAGA-GFP TGF-b/SMAD3 reporter, GFP fluorescence, 18 h; TGF-beta stimulated, 500 pg/mL final | Potency, µM (titrated, usually from 46.1 µM), for the others: at the top dose activity, negative = inhibition, most hits filed as inhibitors | AID 588855; further: on the % scale 0 is the no-effect control and ±100 the full control effect; nearly all actives have a fitted effect of over 65% in size
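TGF-beta reporter screen: HEPG2 CAGA-GFP, 1% FBS, 500 pg/mL TGF-beta final, 18 h; per-cell GFP summed per well; curves fitted and categorized by class.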
RORg inh: ROR gamma (mouse) transcription inhibition; AID 2551; Drosophila S2 Gal4-RORgamma UAS-luciferase reporter, 20 h; actives 5.4% (n = 310,000); P51450; Potency, µM (top dose mostly 53.6 µM), without a hit: at the top dose activity change, negative = inhibition, usual class: inhibitors; further: on the % scale 0 is the no-effect control and ±100 the full control effect; nearly all actives have a fitted effect of over 60% in size
Target sequence (P51450 whole entry, looked up, the tested form may be a part): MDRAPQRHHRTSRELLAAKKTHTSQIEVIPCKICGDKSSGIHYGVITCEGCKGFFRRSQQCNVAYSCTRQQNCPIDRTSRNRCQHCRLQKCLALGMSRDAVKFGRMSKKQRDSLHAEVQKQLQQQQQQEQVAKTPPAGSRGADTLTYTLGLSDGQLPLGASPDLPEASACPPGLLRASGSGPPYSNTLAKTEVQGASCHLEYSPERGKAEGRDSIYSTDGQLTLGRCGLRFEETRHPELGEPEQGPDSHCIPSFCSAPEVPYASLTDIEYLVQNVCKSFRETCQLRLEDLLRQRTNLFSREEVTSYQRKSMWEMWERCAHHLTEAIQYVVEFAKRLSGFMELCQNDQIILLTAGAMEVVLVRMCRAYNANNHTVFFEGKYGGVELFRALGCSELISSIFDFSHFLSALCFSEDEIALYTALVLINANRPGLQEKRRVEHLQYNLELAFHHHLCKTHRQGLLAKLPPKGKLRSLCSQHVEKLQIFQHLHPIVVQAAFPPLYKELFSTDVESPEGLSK
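Stable Schneider cell line, Gal4 DNA-binding domain fused to ROR gamma, UAS-luciferase. Cmpd 1 hr RT → CuSO4 700 uM final → 20 hr RT → luciferase reagent 10 min → luminescence.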
Gal4-VP16 FLuc: counter-screen for ROR gamma inhibitors: Gal4-VP16 reporter. Drosophila S2 Gal4-VP16 UAS-luciferase, luminescence, 20 h. Potency, µM (titrated, usually from 53.6 µM), for the others: at the highest dose activity, negative = inhibition, actives largely listed as inhibitors. actives 3.5% (n = 310,000). AID 2546;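 further: Gal4-VP16 expression switched on by copper sulfate through the metallothionein promoter; on the % scale 0 is the no-effect control and ±100 the full control effect; nearly all actives have a fitted effect of over 50% in size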
S2 tox: cell viability loss in ATXN counter-screen; S2 cells (HEK-293 line with an ATXN2-luciferase reporter) viability, CellTiter-Fluor protease fluorescence, 24 h; Potency, µM (series often up to 56.7 µM), most hits filed as cytotoxic; actives 0.49% (n = 400,000); further: nearly all actives have a fitted effect of over 40% in size
The depositor's hits bear a star; i = inactive; ? = inconclusive; . = no result given; [ ] = dose if it differs, or a comment. The call rests on the fitted dose curve; in most records, active means well fitted curve in the direction sought with a large enough effect; inconclusive means small, poorly fitted or top-dose-only effect, or another doubt; inactive means no such curve, though single readings can be large; an effect the other way counts as inactive or inconclusive. Potency means the concentration at half of the fitted maximal effect.

SMILES | ATXN2 expr inh | HepG2 viability | TGFb SMAD3 inh | RORg inh | Gal4-VP16 FLuc | S2 tox
CC[C@@H](C)[C@H](CN[C@H](CNC)C(C)C)NC[C@@H](C)c1ccc(CC(C)C)cc1 | 28.2µM* | -110.9% | ? | 10µM* | ? | .
C/C(=N\NC(=O)c1ccc(Br)cc1)c1cccc(NC(=O)c2cccnc2)c1 | 3.4% | -15.5% | -4.4% | 17.8µM* | 1.1%[10 µM] | ?
CCc1ccc(NC(=O)Cn2ncc3c(C)n(Cc4cccc(Cl)c4)c(C)c3c2=O)cc1 | . | 5.4% | 47.3% | . | . | .
CN1C(=O)/C(=C/c2ccccc2OCc2cccc(F)c2)NC1=S | -31.7% | -4.8% | 17.5% | 3.98µM* | 3.16µM* | i
Cc1cccc(N(C)C(=O)CN(C)S(=O)(=O)c2ccc3[nH]c4c(c3c2)CCCC4)c1 | 0.0% | -24.5% | ? | . | . | ?
Cc1c2cnn(-c3ccccc3)c(=O)c2c(C)n1CC(=O)N1CCN(c2ccc(F)cc2)CC1 | -13.4% | -26.3% | ? | . | . | i
CC1=CC(C)(C)n2c(O)c(N=NC(N)=S)c3cc(C)cc1c32 | -14.4% | -33.2% | -6.7% | 0.794µM* | 1.78µM* | i
O=C(NC(=S)Nc1ccccc1N1CCCC1)c1cccc(F)c1 | . | -12.2% | -6.1% | 3.16µM* | 7.94µM* | i
Cc1ccc(C)c(OCc2nnc(N)s2)c1 | 14.6% | 2.3% | -6.0% | 12.6µM* | -13.2% | i
COc1ccc(/C=C2\CCCC3C2=NC(=S)NC3c2ccc(OC)cc2)cc1 (stereo not given) | 3.6% | -5.5% | -13.4% | 6.31µM* | 12.6µM* | i
O=C(NC1CCCCC1)N1CCCCCC1 | 1.8% | -9.2% | ? | -5.3% | 2.4% | i
Cc1ccc(-c2cc(C(=O)O)c3cc(Br)ccc3n2)o1 | -14.9% | -1.7% | -4.0% | -2.9% | 2.8% | ?
O=C(N/N=C/c1ccco1)c1cc(-c2cccc(Br)c2)nc2ccccc12 | -34.1% | -33.9% | -17.5% | 3.16µM* | 5.62µM* | ?
CCOc1ccc(CCNC(=O)c2cccc(-n3c(C)nc4cccnc43)c2)cc1 | . | -23.3% | 0.0% | . | . | .
Cc1cc(C(=O)NCC2CCC3(CCN(Cc4cc(F)ccc4F)CC3)O2)n(C)n1 (stereo not given) | . | . | . | . | . | i
Cc1ccccc1C(c1ncccc1C)N(C)C(=O)C1CCN(CCOc2ccc(Cl)cc2Cl)CC1 (stereo not given) | ? | -85.7% | ? | . | . | 25.1µM*
CC(C)C[C@H](NC(=O)c1nc[nH]c1C(=O)N1CCc2ccccc2C1)C(=O)OC(C)(C)C | -18.9% | -19.2% | ? | 11.2µM* | ? | i
CCOC(=O)c1[nH]c2ccccc2c1NC(=O)c1cc(OCC)c(OCC)c(OCC)c1 | -21.3% | -22.2% | -24.2% | . | . | i
COc1ccc(-c2n[nH]c(C(F)(F)F)c2-c2cc3ccccc3o2)c(O)c1 | ? | 12.6µM* | ? | -89.8% | ? | ?
CC1CC=CC2C1C(=O)N(Cc1ccccc1)C2c1ccc2ccccc2c1 (stereo not given) | . | -74.6% | 11.2µM* | ? | 0.4% | .
CN(C)CCNC(=O)c1cccc(-c2cnc3c(NC=O)cc(-c4ccc(F)cc4)cn23)c1 | 0.0% | 11.2µM* | ? | . | . | .
CCN(CC)S(=O)(=O)c1ccc2[nH]cc(C(=O)NCCC3=CCCCC3)c(=O)c2c1 | -26.7% | -44.4% | ? | 10µM* | 5.01µM* | ?
N/C(=N\C(=S)Nc1ccccc1)c1ccccc1 | 83.8% | -1.6% | 4.0% | 7.94µM* | ? | i
CCCc1ccc(Oc2coc3cc(OCC(=O)Nc4ccccc4C)ccc3c2=O)cc1 | -28.0% | 2.6% | 3.3% | ? | ? | ?
O=C(COC(=O)c1ccc(Cl)c([N+](=O)[O-])c1)NC1CCCC1 | 0.7% | -28.6% | -8.1% | 13.9% | -3.9% | i
SMILES | ATXN2 expr inh | HepG2 viability | TGFb SMAD3 inh | RORg inh | Gal4-VP16 FLuc | S2 tox
Cc1cc2c(N=O)c(NO)ccc2[nH]1 | ? | -24.6% | ? | 5.01µM* | 3.16µM* | ?
CCOC(=O)c1c(NC(=O)c2ccccc2)sc2c1CCc1ccccc1-2 | -8.9% | 6.4% | 4.3% | -14.3% | -13.1% | i
COc1ccc(/C=N\NC(=O)c2cccc(Br)c2)c(OC)c1 | -24.3% | 2.8% | -1.2% | -5.1% | 1.5% | i
C=CCC(CC=C)(NC(=O)c1ccccc1)c1ccccc1 | -3.6% | 6.3% | -3.8% | -14.7% | 17.8µM* | i
C/C(CC(=O)Nc1ccc2c(c1)OCO2)=N\NC(=O)c1ccccc1N | -9.1% | -29.8% | -31.0% | -33.8% | -6.4% | i
Cc1cccc(NC(=O)c2nc[nH]c2C(=O)N[C@@H](Cc2ccccc2)C(=O)OC(C)(C)C)c1 | ? | -62.3% | ? | 3.16µM* | 7.08µM* | .
Cc1ccccc1-c1nc(SCC(=O)NCC2CCCO2)c2c(=O)n(C)c(=O)n(C)c2n1 (stereo not given) | -4.4% | -1.5% | -1.3% | . | . | i
C=CCN1C(=O)/C(=C\C=C2\N(C)c3ccccc3C2(C)C)SC1=S | 0.6% | 0.8% | 19.8% | -13.0% | -5.8% | ?
COc1cccc(C2=CC(c3ccc(C)cc3)n3ncnc3N2)c1 (stereo not given) | . | . | . | -99.5% | 3.4% | .
Cc1csc(NC(=O)/C=C/c2ccc(C)o2)n1 | 39.7% | -4.4% | 0.0% | 4.47µM* | -16.6% | i
COc1ccc(C2CC(=O)Oc3cc(C)cc(C)c32)cc1 (stereo not given) | 0.8% | 1.2% | -8.4% | 35.3% | -13.9% | i
Cc1cc(NC(=O)c2cc(-c3ccc(F)cc3)on2)nn1Cc1ccc(Cl)cc1 | . | -8.4% | 3.9% | . | . | .
S=c1[nH]nc(Cc2ccccc2)n1-c1cccc2ccccc12 | 3.4%[11.3 µM] | 3.6% | -9.3% | 3.98µM* | ? | i
O=C(NC(=S)NCc1ccc(F)cc1)c1ccccc1 | 9.0% | -1.5% | 5.9% | 5.01µM* | ? | i
CC(=O)Nc1nonc1-c1nnc(SCC(=O)Nc2cc(Cl)ccc2C)n1C | 8.1% | -14.7% | 2.0% | . | . | i
CCc1cc(=O)oc2cc3occ(-c4ccc(OC)c(F)c4)c3cc12 | ? | -44.3% | -51.7% | ? | 12.6µM* | .
CCCCCCNC(=O)C(=O)NCCc1ccc(Cl)cc1 | 10.8% | 7.3% | -1.7% | 2.7% | -9.6% | i
Cc1ccc(NC(=O)CN2C(=O)/C(=C3\SC(=S)N(C4CCS(=O)(=O)C4)C3=O)c3ccccc32)cc1 (stereo not given) | -4.1% | -0.8% | 0.0% | -4.7% | -2.2% | i
CCn1c(SCC(=O)Nc2cc(C)ccc2F)nnc1-c1ccccc1O | -12.4% | -17.4% | -12.6% | . | . | i

High-throughput results from PubChem.
